The source made the active and inactive calls. The rule behind the calls is not given here.
Key:
[1] = tested on: Botulinum neurotoxin type F light chain protease (Clostridium botulinum); experiment: Clostridium botulinum type F light chain protease inhibitors, microsphere substrate cleavage, validation (AID 588459); conditions: multiplex microsphere protease substrate cleavage assay, flow cytometry; at 10 µM; stronger effect = higher value
[2] = target: Botulinum neurotoxin type A (Clostridium botulinum) (UniProt P0DPI0); experiment: BoNT/A light chain protease inhibitors, biochemical, multiplex microsphere flow cytometry, validation set (AID 588460); conditions: at 10 µM, stronger effect = higher value
Botulinum neurotoxin type A (Clostridium botulinum), sequence (P0DPI0 whole entry, looked up): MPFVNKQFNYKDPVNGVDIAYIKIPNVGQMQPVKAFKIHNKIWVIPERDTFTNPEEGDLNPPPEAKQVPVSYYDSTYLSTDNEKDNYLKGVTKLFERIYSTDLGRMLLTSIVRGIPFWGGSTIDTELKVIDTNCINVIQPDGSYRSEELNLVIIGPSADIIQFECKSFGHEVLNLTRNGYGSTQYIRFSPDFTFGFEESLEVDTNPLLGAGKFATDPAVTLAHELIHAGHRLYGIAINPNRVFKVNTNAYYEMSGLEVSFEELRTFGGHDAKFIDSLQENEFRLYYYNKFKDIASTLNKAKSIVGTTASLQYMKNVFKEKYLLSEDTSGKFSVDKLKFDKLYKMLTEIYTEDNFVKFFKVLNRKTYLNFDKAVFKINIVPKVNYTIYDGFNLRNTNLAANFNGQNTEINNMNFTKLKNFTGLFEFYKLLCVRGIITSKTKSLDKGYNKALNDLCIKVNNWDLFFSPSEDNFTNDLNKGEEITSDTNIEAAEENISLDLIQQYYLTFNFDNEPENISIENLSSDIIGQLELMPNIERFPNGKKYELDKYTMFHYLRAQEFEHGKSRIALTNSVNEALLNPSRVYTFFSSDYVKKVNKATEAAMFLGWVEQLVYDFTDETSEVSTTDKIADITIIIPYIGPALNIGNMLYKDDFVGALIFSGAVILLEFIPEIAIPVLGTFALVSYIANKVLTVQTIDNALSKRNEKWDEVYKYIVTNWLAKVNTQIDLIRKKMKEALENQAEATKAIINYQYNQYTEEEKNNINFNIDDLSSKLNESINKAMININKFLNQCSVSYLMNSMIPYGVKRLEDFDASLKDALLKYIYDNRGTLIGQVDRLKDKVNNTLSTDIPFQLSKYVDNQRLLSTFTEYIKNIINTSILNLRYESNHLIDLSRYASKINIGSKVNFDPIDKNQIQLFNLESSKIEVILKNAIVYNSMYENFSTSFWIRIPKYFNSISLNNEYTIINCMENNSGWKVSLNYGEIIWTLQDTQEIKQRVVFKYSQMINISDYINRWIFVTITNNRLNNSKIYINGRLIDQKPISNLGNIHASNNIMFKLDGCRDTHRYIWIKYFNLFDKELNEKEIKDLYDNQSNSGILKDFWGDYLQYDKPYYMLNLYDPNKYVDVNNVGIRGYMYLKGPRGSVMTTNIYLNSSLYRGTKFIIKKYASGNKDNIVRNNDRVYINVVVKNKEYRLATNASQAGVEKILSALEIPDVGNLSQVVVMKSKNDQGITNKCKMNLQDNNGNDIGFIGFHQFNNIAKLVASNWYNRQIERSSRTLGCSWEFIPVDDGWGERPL

[3] = target: Lethal factor (Bacillus anthracis) (UniProt P15917); experiment: Bacillus anthracis lethal factor inhibition, microsphere flow cytometry protease assay, validation at 10 µM (AID 588461); conditions: multiplex microsphere protease cleavage assay, stronger effect = higher value
Lethal factor (Bacillus anthracis), sequence (P15917 whole entry, looked up): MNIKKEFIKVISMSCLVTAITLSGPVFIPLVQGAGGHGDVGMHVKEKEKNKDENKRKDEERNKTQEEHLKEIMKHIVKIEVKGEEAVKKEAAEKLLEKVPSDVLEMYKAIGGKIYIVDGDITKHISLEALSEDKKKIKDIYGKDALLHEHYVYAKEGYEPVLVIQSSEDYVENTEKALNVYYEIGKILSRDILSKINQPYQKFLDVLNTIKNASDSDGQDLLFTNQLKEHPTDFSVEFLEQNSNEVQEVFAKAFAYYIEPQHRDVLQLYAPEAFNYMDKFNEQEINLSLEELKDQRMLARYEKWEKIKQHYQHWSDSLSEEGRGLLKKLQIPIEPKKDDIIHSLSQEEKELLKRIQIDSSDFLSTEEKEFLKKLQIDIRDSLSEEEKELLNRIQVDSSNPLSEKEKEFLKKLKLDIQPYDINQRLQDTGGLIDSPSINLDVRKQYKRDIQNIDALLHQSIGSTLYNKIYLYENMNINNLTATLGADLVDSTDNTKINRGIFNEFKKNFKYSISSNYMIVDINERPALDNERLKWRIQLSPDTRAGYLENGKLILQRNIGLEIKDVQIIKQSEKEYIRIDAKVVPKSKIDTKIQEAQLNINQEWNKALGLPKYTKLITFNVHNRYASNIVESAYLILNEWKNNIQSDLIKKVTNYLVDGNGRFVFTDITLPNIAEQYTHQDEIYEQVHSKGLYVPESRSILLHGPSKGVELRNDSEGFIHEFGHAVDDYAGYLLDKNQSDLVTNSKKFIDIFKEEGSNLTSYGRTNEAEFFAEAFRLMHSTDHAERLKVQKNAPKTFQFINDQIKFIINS

Measured: inhibition

Cc1nc(C2CC(=O)OC23CCCCC3)cs1 (configuration not stated)
inactive: [1] 0.3% | [2] -0.7% | [3] -10.4%

NS(=O)(=O)c1cc2c(cc1C(F)(F)F)NC(Cc1ccccc1)NS2(=O)=O (configuration not stated)
inactive: [1] 2.4% | [2] 1.4% | [3] 3.5%

C[N+]1(C2CCC3CCCC2C3O)CCCCC1 (configuration not stated)
inactive: [1] 1.7% | [2] 2.4% | [3] -3.7%

COc1ccc(-c2c(NC(=O)c3ccco3)n(C)c3ccccc3c2=O)cc1
inactive: [1] 1.5% | [2] 0.4% | [3] -0.7%

COc1ccc(-c2c[n+](CC(=O)OC3CC(C)CCC3C(C)C)c3n2CCC3)cc1 (configuration not stated)
inactive: [1] 0.9% | [2] 0.1% | [3] -5.8%

CCNC(=O)C(Cc1ccccc1)NC(=O)OCc1ccccc1 (configuration not stated)
inactive: [1] 0.3% | [2] -1.4% | [3] 5.5%

Nc1c(C(=O)c2ccccc2)oc2ccccc12
inactive: [1] 1.8% | [2] 1% | [3] -7.3%

c1cnc2c(c1)ccc1cccnc12
inactive: [1] -1.4% | [2] -5.9% | [3] -2.3%

O=[N+]([O-])c1ccc(O)c2ncccc12
inactive: [1] -1.5% | [2] -3.7% | [3] -2.8%

CC(=O)Oc1ccc2c(=O)c(Oc3ccccc3[N+](=O)[O-])coc2c1
inactive: [1] 0.2% | [2] -1.2% | [3] -6.2%

Cc1cc(-c2nn(-c3ccccc3F)cc2CN2CCCC(O)C2)c(C)s1 (configuration not stated)
inactive: [1] 3% | [2] 0.2% | [3] -0.9%

Cc1oc2cc(O)ccc2c(=O)c1Oc1ccccc1Br
inactive: [1] -1.1% | [2] -0.5% | [3] -0.7%

CCOc1ccc(C(=O)/C=C/c2cc(OC)c(OC)c(OC)c2)cc1
inactive: [1] 0.5% | [2] -0.5% | [3] 4.5%

CSCC[C@H](NC(=O)OC(C)(C)C)C(=O)N1CCC(C(=O)N[C@@H](C)C(=O)O)CC1
inactive: [1] -3.4% | [2] 0.4% | [3] -4.2%

COc1ccc(C(=O)/C=C/c2cc(C(=O)O)cc3c2OCOC3)c(O)c1
inactive: [1] 1.3% | [2] -0.8% | [3] 4.4%

Cc1ccc(-n2cc(CNCCN3CCOC3=O)c(-c3ccc(F)cc3)n2)cc1
inactive: [1] -3.2% | [2] 1.5% | [3] -7.8%

O=C(Cc1ccccc1)NNC(=O)Cc1ccccc1
inactive: [1] 0.3% | [2] 1.7% | [3] -1.2%

Nc1cc(-c2ccncc2)c[nH]c1=O
inactive: [1] -3.2% | [2] -2% | [3] -5.1%

Oc1ccc(Oc2ncc(Cl)cc2Cl)cc1
inactive: [1] 1.4% | [2] -0.7% | [3] -2.9%

COC(=O)C1=C(C)NC(C)=C(C(=O)OCCN(C)Cc2ccccc2)C1c1cccc([N+](=O)[O-])c1 (configuration not stated)
inactive: [1] -2.1% | [2] -0.8% | [3] -3.7%

OCC1(CCOc2ccccc2)CCN(CCCn2cccn2)CC1
inactive: [1] -0.5% | [2] -1% | [3] -1.4%

O=C(O)CCCN1C(=O)NC2NC(=O)NC21 (configuration not stated)
inactive: [1] 0.1% | [2] -0.8% | [3] 0.4%

O=C(NC(=S)N1CCCCC1)c1cccnc1
inactive: [1] 1.2% | [2] 1% | [3] -4.6%

CCc1cc(=O)oc2cc3occ(-c4ccc(OC)c(F)c4)c3cc12
inactive: [1] 2.2% | [2] -0.9% | [3] -2.7%

CC(=O)N1CCN(c2ccc(OC[C@H]3CO[C@](Cn4ccnc4)(c4ccc(Cl)cc4Cl)O3)cc2)CC1
inactive: [1] -2.2% | [2] -1.1% | [3] -3.1%

CC12CCC(C(=O)NNc3ccccc3)(C(=O)C1=O)C2(C)C (configuration not stated)
inactive: [1] 1.1% | [2] 0.4% | [3] -3.4%

C=CCN1C(=O)c2oc3ccccc3c(=O)c2C1c1ccc(O)c(OC)c1 (configuration not stated)
inactive: [1] -1.5% | [2] -0.6% | [3] 1.1%

C#C[C@]1(O)CC[C@H]2[C@@H]3CCc4cc(O)ccc4[C@H]3CC[C@@]21C
inactive: [1] -3.8% | [2] -2.8% | [3] 6.8%

O=C(c1ccc(Cl)cc1)C1CCCN(Cc2ccc(Oc3ncccn3)cc2)C1 (configuration not stated)
inactive: [1] 2.2% | [2] -1.2% | [3] -3.2%

Cc1cnc(C(=O)NCCc2ccc(S(=O)(=O)NC(=O)NC3CCCCC3)cc2)cn1
inactive: [1] 0.7% | [2] -0.2% | [3] -0.1%

COc1cc(C2NCCc3c2[nH]c2ccccc32)ccc1OC(C)C (configuration not stated)
inactive: [1] 1.4% | [2] -0.5% | [3] 4.3%

CCC(C)n1ncn(-c2ccc(N3CCN(c4ccc(OCC5COC(Cn6cncn6)(c6ccc(Cl)cc6Cl)O5)cc4)CC3)cc2)c1=O (configuration not stated)
inactive: [1] 2.7% | [2] -0.4% | [3] 4.4%

Cc1ccc2c(CN3CCN(Cc4ccc5c(c4)OCO5)CC3)cc(=O)oc2c1C
inactive: [1] -2.8% | [2] 0.6% | [3] -5.7%

CC1(C)C(=O)OC(C(=O)c2ccc(Cl)cc2)C(C)(C)C1=O (configuration not stated)
inactive: [1] 1.9% | [2] 1.3% | [3] -3.1%

CC1(C)O[C@@H]2C[C@H]3[C@@H]4CCC5=CC(=O)C=C[C@]5(C)[C@@]4(F)[C@@H](O)C[C@]3(C)[C@]2(C(=O)CO)O1
inactive: [1] -2.6% | [2] -3.3% | [3] -3.9%

C=C(CC)C(=O)c1ccc(OCC(=O)O)c(Cl)c1Cl
inactive: [1] -6.2% | [2] -2.2% | [3] -10.3%

CCn1cc(C(=O)O)c(=O)c2cc(F)c(N3CCNCC3)cc21
inactive: [1] -0.1% | [2] -0.5% | [3] 2.3%

CC1=CC2(O)OCCN(CCO)C2=CC1=O (configuration not stated)
inactive: [1] -1.5% | [2] -1% | [3] 2.5%

O=c1nc2n(c3c1oc1ccccc13)Cc1ccccc1-2
inactive: [1] 2.1% | [2] 0% | [3] -4.3%

CC(C)(C)c1csc(N/N=C/c2cccnc2)n1
inactive: [1] -3.3% | [2] 0.5% | [3] 0.6%

COc1ccc(CCN=C(N)C(C)c2ccccc2)cc1OC (configuration not stated)
inactive: [1] -0.2% | [2] 0% | [3] 6.6%

C/C(CCc1oc2ccc(Cl)cc2c1-c1ccc(C)o1)=N\O
inactive: [1] 1.6% | [2] -0.7% | [3] -3.2%

CC(C)(C)N1NC2(CCCCC2)NC1=S
inactive: [1] 4.9% | [2] -1.4% | [3] -1.4%

Cc1cc(/C=N/O)c(C)n1-c1ccc(Br)cc1
inactive: [1] 1.9% | [2] 1.1% | [3] 0.9%

Nc1nc2ccc(OC(F)(F)F)cc2s1
inactive: [1] 0.4% | [2] -0.1% | [3] 1.8%

COc1ccc(/C=C(/C#N)c2cccnc2)cc1OC
inactive: [1] -0.3% | [2] 1% | [3] -7.4%

CC(C)COc1ccc(Cc2cnc(N)nc2N)cc1
inactive: [1] 5% | [2] 2% | [3] 1.9%

CCCCCCCCNC(C)C(O)c1ccc(SC(C)C)cc1 (configuration not stated)
inactive: [1] -4.9% | [2] -1.5% | [3] -9.4%

Cc1ccccc1NC(=O)c1c(C)cc(=O)oc1C
inactive: [1] -0.8% | [2] -0.1% | [3] 1.7%

COc1ccc(C(=O)Nc2ccc(OC)c([N+](=O)[O-])c2)cc1Br
inactive: [1] 1.7% | [2] -0.3% | [3] 8.3%

COc1cc(C(=O)NCCc2c[nH]c3ccccc23)ccc1OCc1c(C)noc1C
inactive: [1] 3.6% | [2] -1.7% | [3] 0.2%

CCN1C(=O)C(CC(=O)Nc2ccc(F)cc2)N(Cc2ccco2)C1=S (configuration not stated)
inactive: [1] -2.9% | [2] -2.8% | [3] -7.4%

CC1(C)Cc2ccccc2-c2n[nH]c(=S)n21
inactive: [1] -0.3% | [2] 0.5% | [3] 1.7%

CC(C)[N+](C)(CCOC(=O)C1c2ccccc2Oc2ccccc21)C(C)C
inactive: [1] -0.1% | [2] 0.5% | [3] 4%

CN(C)C(=O)C12CCC(C)(c3nc4ccccc4nc31)C2(C)C (configuration not stated)
inactive: [1] -1.3% | [2] -1.5% | [3] 1.8%

CC(C)CCNC(=O)[C@H](CC(C)C)NC(=O)[C@H]1O[C@@H]1C(=O)O
inactive: [1] -3.8% | [2] 1.5% | [3] -3%

CC(C)NNC(=O)c1ccncc1
inactive: [1] 1.2% | [2] 1.3% | [3] -7.1%

CCOC(=O)C(Cc1cc(C(C)=O)ccc1OC(C)C)C(=O)OCC
inactive: [1] 0.4% | [2] -0.1% | [3] -1.9%

O=C1CCCCCN1Cc1ccccc1
inactive: [1] -3.6% | [2] -1.9% | [3] -2.7%

O=CNC1CCCc2c1[nH]c1ccc(Cl)cc21 (configuration not stated)
inactive: [1] -1.4% | [2] 0.2% | [3] 1.6%

COc1ccc(NS(=O)(=O)c2ccc(N)cc2)nn1
inactive: [1] 7.2% | [2] 2% | [3] -0.1%

NNC(=O)c1cc(O)c(O)c(O)c1
inactive: [1] -3.2% | [2] -1% | [3] -2.8%

CCC(C)NCCOc1ccc(C(C)(C)c2ccccc2)cc1 (configuration not stated)
inactive: [1] -2% | [2] 0.7% | [3] -12.8%

O=c1n(CCCN2CCN(c3cccc(Cl)c3)CC2)nc2ccccn12
inactive: [1] -5.2% | [2] -0.2% | [3] -1.3%

— PubChem BioAssay
